Experimental data published in PubChem BioAssay AID504339 (National Center for Advancing Translational Sciences (NCATS), 2011).
Screen size: about 390,000 compounds; about 17,000 (4.4%) were called active. Another 8% or so got no clear call; they are omitted. The sample as a whole holds a higher share of actives than the screen did. A number with no mark means an inactive call. Calls follow the shape of the dose curve; as a rule, active = well fitted inhibition curve with a large enough effect; inconclusive = small, poorly fitted or top-dose-only effect; inactive = no such curve, though single readings can be large or run the other way.

target: Lysine-specific demethylase 4A (Homo sapiens) (UniProt O75164); test: qHTS Assay for Inhibitors of JMJD2A-Tudor Domain; conditions: AlphaScreen JMJD2A-Tudor / H3K4me3 peptide binding; series mostly up to 114 µM; activity change, negative = inhibition: at the top concentration; also: nearly all actives have a fitted effect of over 50% in size
% is scaled to controls: 0 for no effect and ±100 for the full control effect; potency is read from the fitted curve at half-maximal effect.

Chain of Lysine-specific demethylase 4A (Homo sapiens) (O75164 whole entry, looked up, the tested form may be a part): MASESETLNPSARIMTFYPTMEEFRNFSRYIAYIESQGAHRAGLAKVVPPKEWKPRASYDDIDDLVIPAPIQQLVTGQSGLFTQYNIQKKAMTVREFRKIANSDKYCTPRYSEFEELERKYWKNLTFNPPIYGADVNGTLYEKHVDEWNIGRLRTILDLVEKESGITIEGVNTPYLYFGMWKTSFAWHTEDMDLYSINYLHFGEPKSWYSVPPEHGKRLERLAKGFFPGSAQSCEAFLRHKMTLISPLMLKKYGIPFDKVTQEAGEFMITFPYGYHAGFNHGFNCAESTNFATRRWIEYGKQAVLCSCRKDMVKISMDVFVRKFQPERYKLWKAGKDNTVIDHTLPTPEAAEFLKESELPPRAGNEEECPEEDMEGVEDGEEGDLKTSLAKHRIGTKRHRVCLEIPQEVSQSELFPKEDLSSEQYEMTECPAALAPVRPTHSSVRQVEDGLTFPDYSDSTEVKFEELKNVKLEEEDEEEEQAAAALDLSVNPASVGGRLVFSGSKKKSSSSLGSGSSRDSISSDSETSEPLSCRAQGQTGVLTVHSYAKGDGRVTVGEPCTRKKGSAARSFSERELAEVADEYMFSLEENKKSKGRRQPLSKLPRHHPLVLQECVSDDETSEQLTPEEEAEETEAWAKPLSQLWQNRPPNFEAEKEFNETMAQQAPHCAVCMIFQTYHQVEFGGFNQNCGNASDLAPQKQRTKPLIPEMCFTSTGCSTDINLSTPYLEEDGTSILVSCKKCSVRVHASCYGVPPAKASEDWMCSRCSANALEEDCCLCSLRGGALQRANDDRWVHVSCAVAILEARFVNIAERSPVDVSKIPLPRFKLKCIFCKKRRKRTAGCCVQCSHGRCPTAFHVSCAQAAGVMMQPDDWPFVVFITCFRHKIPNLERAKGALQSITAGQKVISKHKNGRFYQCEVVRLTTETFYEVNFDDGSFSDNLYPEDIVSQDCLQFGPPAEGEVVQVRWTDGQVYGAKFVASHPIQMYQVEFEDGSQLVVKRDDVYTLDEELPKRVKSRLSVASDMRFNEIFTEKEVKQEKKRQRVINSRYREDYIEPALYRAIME

Compound	Potency	activity change, negative = inhibition
COc1ccc(CCCc2nnc(SCc3nc4ccccc4c(=O)[nH]3)n2C)cc1	15.8 µM (active)	–
O=C(c1ccc2c(c1)N(Cc1ccc(Cl)cc1)C(=O)c1ccccc1S2(=O)=O)N1CCCCC1	–	-14.8%
O=C(NCC(c1ccco1)S(=O)(=O)c1cccs1)c1ccc(F)cc1 (centres undefined)	–	-13.7%
CCn1c(/C=C/c2ccc([N+](=O)[O-])o2)nc2ccccc2c1=O	–	-16.8% [at 57.1 µM]
O=C(Nc1nnc(S(=O)(=O)N2CCCCCC2)s1)c1cccc(Br)c1	–	-17.2%
Cc1n[nH]c(=O)n1-c1ccc(Oc2ccccc2)cc1	–	-11%
Cc1cc2nc(-c3ccc(NC(=O)c4cc5ccccc5o4)cc3)oc2cc1C	–	-8.17%
CCOc1ccc(/C=C2\SC(=S)N(NC(=O)c3ccncc3)C2=O)cc1OC	–	-24.7%
CC(=NNC(=S)N1CCCCCC1)c1ccccn1	11.2 µM (active)	–
Cc1ccc(NC(=O)NC(C)c2c(-n3cccc3)sc(C)c2C)c(C)c1 (centres undefined)	–	-9.45%
COC(=O)c1c(NC(=O)c2c(Cl)cnn2C)sc(C)c1C	–	-1.31%
CCOC(=O)N1CCN(C(=O)C2CCN(Cc3ccc(OC)cc3OC)CC2)CC1	1 µM (active)	–
CCCN1C(=O)C(O)(CC(=O)c2ccc(CC)cc2)c2cc(Br)ccc21 (centres undefined)	–	-26.8%
CCOc1ccccc1/C=N/Nc1nc2ccccc2o1	17.8 µM (active)	–
CC(C)CNc1ncnc2c1nnn2C	–	-14.6%
Cc1nc2ccn(Cc3cccs3)c(=O)c2cc1C(=O)NCc1ccc(Cl)cc1	–	-15.3%
CCOC(=O)C1CCN(CCC(=O)Nc2cccc(C)c2)CC1	–	4.35%
S=C(NCCC1=CCCCC1)Nc1ccccc1	–	-2.58%
Cc1ccc(-n2c3nc(=O)[nH]c(=O)c-3cc3c(Cl)cccc32)cc1	–	-12.4%
Cc1nc([N+](=O)[O-])nn1C12CC3CC(CC(Br)(C3)C1)C2	56.2 µM (active)	–
CNC(=S)Nc1ccc([N+](=O)[O-])cc1	–	-16.7%
COc1ccc(NC(=O)NC(C)c2c(-n3cccc3)sc(C)c2C)cc1OC (centres undefined)	50.1 µM (active)	–
COC(=O)c1ccc(NC(=O)CSc2n[nH]c(-c3ccccc3)n2)cc1	–	-0.974%
O=C1c2ccccc2C(=O)c2c1cccc2N1CCN(Cc2ccccc2)CC1	14.1 µM (active)	–
CN(C(=O)CN(CCO)CC(=O)N(C)C(C)(C)Cc1ccccc1)C(C)(C)Cc1ccccc1	–	-18.7%

Compound	Potency	activity change, negative = inhibition
COC(=O)c1c(C)c(C)nc(N)c1C#N	–	-5.35%
Cc1cc(OCC(=O)NCC2(N(C)C)CCCCC2)cc(C)c1Cl	–	-11.6%
O=C1/C(=C/c2ccc(F)cc2)SC(=S)N1NS(=O)(=O)c1ccccc1	–	-31.5%
CCOc1ccc(C(=O)N2CCN(CCc3ccccn3)CC2)cc1	–	-17.5%
CCOC(=O)C1CCN(C(c2ccc(F)cc2)c2sc3nc(-c4ccco4)nn3c2O)CC1 (centres undefined)	–	0%
COc1cccc(OC)c1OCCN1CCN(C(=O)c2ccco2)CC1	–	-15% [at 57.1 µM]
CC(c1ccco1)N(C(=O)Nc1ccccc1)C1CCCCC1 (centres undefined)	–	-15.1%
COc1ccc(CNCCCNCc2ccc(OC)c(OC)c2)cc1OC	–	-8.97%
COC(=O)C1=C(C)NC2=C(C(=O)c3ccccc32)C1c1ccc(-c2ccc(C(=O)O)cc2)o1 (centres undefined)	–	-17.6% [at 11.4 µM]
COC(=O)c1ccc(Cn2c(SCC(=O)N(C)c3ccccc3)nc3ccccc32)cc1	–	-25.2%
COc1ccc(C(=O)NC(C)CCc2ccccc2)c(OC)c1 (centres undefined)	–	7.51%
Cc1ccc2cccc(NC(=O)c3cccc4ccccc34)c2n1	–	29.1%
CCn1c(SCC(=O)NNC(=O)c2ccc(OC)cc2)nnc1C(C)C	–	-10.6%
O=C(Nc1ccccc1[N+](=O)[O-])C1C(c2ccccc2)=C1c1ccccc1	–	-11.9%
Cc1cccc(N2CCN(Cc3c(C)n(C)n(-c4ccccc4)c3=O)CC2)c1C	–	-8.21%
CCCCOc1ccc(NC(=O)c2cc3c(n(-c4ccc(Cl)cc4)c2=O)CCCC3=O)cc1	–	-21.3%
COc1ccc(N2CCN(C(=O)C3CCN(C(=O)c4ccccc4Cl)CC3)CC2)cc1	–	-15.7%
CCCCN(CC)CCCNC(=O)c1nn(C)c2c1CS(=O)(=O)c1ccccc1-2	inactive	–
COc1ccc(C2C(C(C)=O)=C(O)C(=O)N2CCc2c[nH]c3ccccc23)cc1 (centres undefined)	–	-13.8%
COc1ccc(OC)c(NC(=O)CSC2=Nc3ccccc3C3=NC(CC(=O)NCCc4ccccc4)C(=O)N23)c1 (centres undefined)	–	-23.7%
OC(c1ccccc1)C(CN1CCOCC1)c1ccccc1 (centres undefined)	–	15.2%
COc1ccccc1-n1cn[nH]c1=S	25.1 µM (active)	–
COc1cc(OC)c2c(C)cc(=O)oc2c1C(CCN1CCCCC1)c1ccc(N(C)C)cc1 (centres undefined)	39.8 µM (active)	–
Fc1ccc(-n2ncc3c(Nc4ccc(Oc5ccccc5)cc4)ncnc32)cc1	–	-4.89%
